Hits are enriched below; roughly 12% of the tested compounds scored in any of these assays.
BAZ2B block: inhibitors of human BAZ2B bromodomain. AlphaScreen BAZ2B-H3K14Ac peptide displacement. Potency, µM (top dose mostly 114 µM), without a hit: top-dose activity change, negative = inhibition, actives largely listed as inhibitors. 360,000 tested, 4.4% active; further: on the % scale 0 is the no-effect control and ±100 the full control effect; nearly all actives have a fitted effect of over 60% in size
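AlphaScreen luminescence quantifies BAZ2B engagement of H3K14Ac peptide; the protein and biotinylated peptide are both at 50 nM final, buffer PBS pH 7.4 with 0.01% Tween-20, all steps at room temperature.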
JMJD2A Tudor: JMJD2A Tudor domain (human) inhibition. 390,000 tested, 4.4% active. Potency, µM (titrated, usually from 114 µM), without a hit: at the top dose activity change, negative = inhibition, most hits filed as inhibitors. AlphaScreen JMJD2A-Tudor / H3K4me3 peptide binding. AID 504339; further: on the % scale 0 is the no-effect control and ±100 the full control effect; nearly all actives have a fitted effect of over 50% in size
Target sequence (O75164 whole entry, looked up, the tested form may be a part): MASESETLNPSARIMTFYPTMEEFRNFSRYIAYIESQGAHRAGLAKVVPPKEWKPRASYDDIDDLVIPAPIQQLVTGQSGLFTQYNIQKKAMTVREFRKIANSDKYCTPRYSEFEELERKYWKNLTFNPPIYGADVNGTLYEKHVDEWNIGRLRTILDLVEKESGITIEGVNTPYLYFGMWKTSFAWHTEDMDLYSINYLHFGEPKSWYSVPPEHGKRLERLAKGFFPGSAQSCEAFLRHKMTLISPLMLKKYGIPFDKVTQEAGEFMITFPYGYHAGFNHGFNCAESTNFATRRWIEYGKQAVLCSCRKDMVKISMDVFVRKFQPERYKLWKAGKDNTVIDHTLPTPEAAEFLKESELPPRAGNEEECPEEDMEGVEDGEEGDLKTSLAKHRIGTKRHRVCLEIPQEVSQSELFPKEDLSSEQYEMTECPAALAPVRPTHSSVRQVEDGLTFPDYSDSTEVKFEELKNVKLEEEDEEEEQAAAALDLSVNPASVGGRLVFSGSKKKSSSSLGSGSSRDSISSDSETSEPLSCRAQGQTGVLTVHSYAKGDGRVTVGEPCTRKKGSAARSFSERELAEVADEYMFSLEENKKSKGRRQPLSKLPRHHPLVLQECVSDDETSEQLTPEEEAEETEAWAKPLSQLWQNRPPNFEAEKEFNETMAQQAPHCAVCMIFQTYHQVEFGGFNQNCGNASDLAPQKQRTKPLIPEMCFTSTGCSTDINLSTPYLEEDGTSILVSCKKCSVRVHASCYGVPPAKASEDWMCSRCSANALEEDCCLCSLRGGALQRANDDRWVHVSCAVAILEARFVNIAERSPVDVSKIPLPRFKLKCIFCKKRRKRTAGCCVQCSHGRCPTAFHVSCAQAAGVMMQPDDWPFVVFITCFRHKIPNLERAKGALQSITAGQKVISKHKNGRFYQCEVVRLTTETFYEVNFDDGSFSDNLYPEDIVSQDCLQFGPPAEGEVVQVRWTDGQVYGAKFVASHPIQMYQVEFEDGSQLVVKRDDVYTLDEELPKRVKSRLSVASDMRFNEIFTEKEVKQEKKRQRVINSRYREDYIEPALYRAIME
HP1b chromo inh: blocks HP1-beta chromodomain binding to methylated histone tails | P83916 | AlphaScreen HP1-beta / biotin-H3K9me3 peptide binding | Potency, µM (doses to about 114 µM), for inactives: at the top dose activity change, negative = inhibition, actives largely listed as inhibitors | 390,000 tested, 0.56% active; further: nearly all actives have a fitted effect of over 70% in size
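Compound inhibition of the preformed complex between 50 nM HP1-beta and 50 nM biotinylated H3K9me3 peptide was read by AlphaScreen. Buffer was PBS pH 7.4 with 0.01% Tween-20. Incubations ran 30 min at room temperature, with 10 ug/mL donor/acceptor beads.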
Sfp PPTase inh: inhibitors of Bacillus subtilis Sfp phosphopantetheinyl transferase; Q9F4F7; Biochemical Sfp PPTase activity, qHTS; Potency, µM, inactives show largest response in the series, negative = inhibition, usual class: inhibitors; 310,000 tested, 3.5% active;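 further: the enzyme is Sfp with the accession as filed and its product quenches rhodamine fluorescence; 0% = enzyme reaction without inhibitor and -100% = no enzyme wells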
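Fluorescence-quenching assay with 15 nM Sfp, 5 uM rhodamine-CoA and 12.5 uM BHQ-2-labelled ybbR peptide in pH 7.6 Hepes/MgCl2 buffer. Enzyme was pre-incubated with compound for 15 min at room temperature. Rate was taken from the 30-min fluorescence change (525/598 nm).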
G9a block: inhibitors of human histone lysine methyltransferase G9a; AID 504332; 350,000 tested, 8.8% active; G9a H3K9 monomethylation, AlphaScreen, 2 h; Q96KQ7; Potency, µM (series often up to 102 µM), inactives show at the highest dose activity, negative = inhibition, hits mostly inhibitors; further: on the % scale 0 is the no-effect control and ±100 the full control effect; nearly all actives have a fitted effect of over 75% in size
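Chemiluminescent proximity detection of H3K9 monomethylation, read after 10 min bead incubation in the dark. Reaction: 20 nM G9a, 500 nM biotin-H3K9 peptide, 20 uM SAM cofactor, 2 h, room temperature, following 15 min enzyme-compound preincubation.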
* hit, by the source's call; ? = inconclusive; · = not tested or not shown; ! = not confirmed by another sample; [ ] = remark or other dose. The call rests on the fitted dose curve; in most records, active means well fitted curve in the direction sought with a large enough effect; inconclusive means small, poorly fitted or top-dose-only effect, or another doubt; inactive means no such curve, though single readings can be large; an effect the other way counts as inactive or inconclusive. Potency means the concentration at half of the fitted maximal effect.

SMILES | BAZ2B block | JMJD2A Tudor | HP1b chromo inh | Sfp PPTase inh | G9a block
c1ccc2nc(-c3ccncc3)ccc2c1 | 8.3% | 4.5% | 25.8% | 0.7% | 16.6%[59 µM]
CCOC(=O)/C(=C\c1ccccc1)NC(=O)c1ccccc1 | 4.4% | -9.3% | 36.9% | -1.4% | ·
Cc1c(C)n(CCN(C)C)c2ccc(C(=O)OCCN(C)C)cc12 | -26.2% | -7.4% | 9.1% | 2.2% | 14.1µM*
CC1CCN(CC(=O)N2c3ccccc3CCc3ccccc32)CC1 | -4.0% | -0.8% | 17.8% | 9.8% | 2.7%[59 µM]
O=C(CNCc1ccccc1Cl)NCc1ccco1 | 20µM* | -99.3% | 22.4µM* | ? | -137.5%[59 µM]
CC(=O)c1ccc(NC(=S)Nc2ccc3cn[nH]c3c2)cc1 | -11.8% | -31.1%[57.1 µM] | -3.9% | 31.6µM* | 44.7µM*
COc1ccc(/C(O)=C2/C(=O)C(=O)N(Cc3cccnc3)C2c2ccco2)cc1OC (centres undefined) | -1.7% | 25.1µM* | -3.8% | 10.2% | -7.5%
Cc1cccc(C(=O)N2CCCC(c3nc(-c4ccc(F)cc4)no3)C2)c1 (centres undefined) | -1.0% | 3.6% | 18.3% | 6.4% | 24.9%[59 µM]
CCn1c(SCC(N)=O)nc2sc3c(c2c1=O)CCCC3 | -6.0% | -9.0% | 38.2% | 17.5% | 44.7µM*
N=c1c(C(=O)NCC2CCCO2)cc2c(=O)n3ccccc3nc2n1Cc1ccc(F)cc1 (centres undefined) | -11.9% | -4.7% | 42.2% | -0.6% | 22.4%
O=C(NNC(=O)c1ccc(Br)cc1)c1ccncc1 | -0.4% | 4.3% | 50.5% | 20.9% | -33.5%[0.501 µM]
CCOC(=O)NC(=O)CSc1nc(-c2ccc(C)c(C)c2)cn1-c1ccccc1 | 35.5µM* | ? | ? | -14.4% | 7.94µM*
CCCCN(C(=O)COC(=O)CSc1cc(C)c2ccccc2n1)c1c(N)n(CCC)c(=O)[nH]c1=O | -3.1% | 0.7% | 43.4% | 8.1% | 55.0%
OCCN1CCN(CC/C=C2/c3ccccc3Sc3ccc(C(F)(F)F)cc32)CC1 | ? | ? | 4.1% | ? | 11.2µM*!
CCN1/C(=C\C(=S)Nc2ccccc2)Sc2ccccc21 | ? | 25.1µM* | ? | 20µM* | ?
C=CCc1cc(Cl)ccc1OCCNCCOC | 50.1µM* | 1µM* | ? | -25.7% | ?
COCCn1c(=S)[nH]c2sc3c(c2c1=O)CCCC3 | 0.2% | -13.6% | 30.8% | -27.3% | 7.94µM*
CCCCn1c(SCC(=O)c2ccc(O)cc2O)nc2cc(S(N)(=O)=O)ccc21 | -11.2% | -24.5% | 3.4% | -22.1% | -11.0%
Cc1cc(C)c2sc(N(CCN(C)C)C(=O)c3cc(Cl)sc3Cl)nc2c1 | · | ? | 4.7% | -11.3% | 44.7µM*
COCCCN1C(=O)C(O)=C(C(C)=O)C1c1cccc(F)c1 (centres undefined) | ? | ? | 10.6% | -13.6% | 50.1µM*
CCOC(=O)C(=NCCCN1CCOCC1)NNc1cccc(C(F)(F)F)c1 | ? | -32.9% | -17.6% | -13.2% | 50.1µM*
COc1ccc(N2CCN(C(=O)Cn3nnc(-c4ccc(OC)c(OC)c4)n3)CC2)cc1 | ? | 0.6% | 36.2% | -6.1% | 10.1%
CCN1C(=S)SC(=O)C1=C1C=C(C)OC(C)=C1 | -35.0% | -22.2% | -24.6% | 6.9% | ?
COCCSc1ccccc1C(=O)Nc1ccc(Br)cc1 | -19.2% | 11.1% | 37.0% | -18.9% | 20µM*
Cc1ccc2nc(N(CCCN(C)C)C(=O)COc3ccc(Cl)cc3)sc2c1 | · | -29.1% | 29.5% | 89.1µM* | ?
SMILES | BAZ2B block | JMJD2A Tudor | HP1b chromo inh | Sfp PPTase inh | G9a block
CN(CCOc1ccc(F)cc1)Cc1ccccc1 | 50.1µM* | 0.794µM* | ? | -12.3% | 10µM*
CCCC(=O)Nc1ccc(S(=O)(=O)Nc2nccs2)cc1 | · | -6.6% | 27.4% | · | ·
COc1ccc(/C=N/NC(=O)C2c3ccccc3-c3ccccc32)cc1 | -4.4% | -18.7% | 29.1% | 5.6% | 44.7µM*
CC(C)(/C=N/O)/[N+]([O-])=C/c1ccco1 | -0.5% | -11.2% | 26.0% | 13.4% | -23.7%
COc1ccc(-c2csc(NC(=O)CN3C(=O)CCC3=O)n2)cc1OC | -4.4% | -1.9% | 16.1% | 11.6% | 2.1%[59 µM]
Cc1cc(=O)oc2cc(OC(C)C(=O)NCCCN3CCCC3=O)c(Cl)cc12 (centres undefined) | -15.2% | -12.2% | 49.3% | 16.0% | 43.1%
S=C(NCc1ccccn1)Nc1ccccc1 | 79.4µM* | -2.1% | 34.2% | 1.4% | 19.4%[59 µM]
CCOc1ccc(CN(C)c2nc(-c3cccnc3)nc3ccccc23)cc1OC | 35.5µM* | ? | 1.5% | -24.1% | ?
CCc1cccc2c1NC(=O)C21N2CCCC2C(C(=O)c2ccc3ccccc3c2)C12C(=O)Nc1ccccc12 (centres undefined) | ? | ? | ? | 23.0% | ?
Cc1ccc(C(=O)N2CCN(c3cc4c(cc3[N+](=O)[O-])n(C)c(=O)n4C)CC2)cc1 | 50.1µM* | -8.3% | 9.1% | -7.9% | -36.2%
CCCCCc1ccnc(CC(=O)c2ccc(OC)cc2)c1 | · | ? | -8.3% | · | ·
O=C(N/N=C/c1cc(Cl)cc([N+](=O)[O-])c1O)NC12CC3CC(CC(C3)C1)C2 | 8.91µM* | 50.1µM* | ? | -1.5% | 10µM*
CCOc1ccc(C(=O)NC(C(=O)NCc2cccnc2)C(C)C)cc1 (centres undefined) | 12.6% | -1.4% | 32.2% | -5.8% | -4.8%
C[C@@H]1NC(=O)c2cc([N+](=O)[O-])cc(I)c2NCC[C@@H](C(N)=O)NC(=O)[C@H](CC(N)=O)NC1=O | -33.4% | -31.0% | 22.6% | -1.4% | 22.4µM*
CCN1CCCC1Cn1cnc2c([nH]c3cccc(Cl)c32)c1=O (centres undefined) | -21.5% | -13.4% | 16.2% | -6.3% | 31.6µM*
CC(C)(C(=O)N[C@H](CO)c1ccccc1)C(=O)N[C@H](CO)c1ccccc1 | -3.1%[57.1 µM] | -4.9% | 33.3% | 8.1% | ·
N#CCC(=O)c1sccc1-n1cccc1 | 79.4µM* | -18.9%[57.1 µM] | -2.8% | 10.6% | 12.6µM*
CCOC(=O)CSC1=C(C#N)C(c2ccc(C)cc2)C2=C(CCCC2=O)N1 (centres undefined) | 6.4% | 2.5% | 40.3% | 2.4% | ?
CCOC(=O)C1CCCN(C(=O)c2ccc3c(c2)N(Cc2ccccc2F)C(=O)c2ccccc2S3=O)C1 (centres undefined) | -17.7% | -23.9% | 5.4% | · | -4.4%[59 µM]
Cc1c(C(=O)N/N=C/c2ccncc2)no[n+]1[O-] | -22.6% | 0.0% | 44.0% | -7.3% | 1.5%
O=C(Nc1ccc(-c2cn3c(n2)SCC3)cc1)c1ccco1 | -30.0% | -15.2% | -2.3% | -10.5% | 28.2µM*
O=C(Nc1nc(-c2ccccn2)cs1)c1ccc(Br)s1 | 35.5µM* | ? | 23.1% | 11.8% | 50.1µM*
CN1CCN(C2=C(Cl)C(=O)c3ccccc3C2=O)CC1 | · | 22.4µM* | ? | · | ·

Compound activity deposited in PubChem by National Center for Advancing Translational Sciences (NCATS).
